Experimental data published in PubChem BioAssay AID624296 (National Center for Advancing Translational Sciences (NCATS), 2012).
Hit rate of the full screen: of about 350,000 compounds, about 9,900 (2.8%) were called active. Inconclusive results (about 15%) are left out. Calls come from the whole dose curve; as a rule, active = well fitted activation curve with a large enough effect; inconclusive = small, poorly fitted or top-dose-only effect; inactive = no such curve, though single readings can be large or run the other way. The list comes from a sample in which actives are over-represented; it also holds similar structures and randomly drawn compounds.

Test: A quantitative high throughput screen for small molecules that induce DNA re-replication in MCF 10a normal breast cells. For activity, positive = re-replication: % of control where 0% means no effect. Note: nearly all actives have a fitted effect of over 50% in size.
Conditions: MCF 10A DNA re-replication, Hoechst nuclear intensity, 48 h; series mostly up to 46.1 µM; activity, positive = re-replication: at the top concentration
Potency is the fitted concentration of half-maximal effect.

Row | Compound | activity, positive = re-replication | Potency
1 | CCOc1ccc(NC(=O)CN(C)C(=O)CSc2ccccc2)cc1OCC | 3.05% (inactive) | 
2 | O=C(CSc1ccccc1)Nc1cccc(S(=O)(=O)N2CCCCC2)c1 | 23% (inactive) | 
3 | COc1ccc(-c2nc3c(s2)CCc2onc(-c4ccc(Br)cc4)c2-3)cc1 | -16.8% (inactive) | 
4 | CCOc1cc(NC(=O)c2ccccn2)c(OCC)cc1NC(=O)c1ccc(OC)cc1 |  | 3.26 µM (active)
5 | CN(C)c1ccc(/C=N/Nc2cc(N3CCOCC3)nc(N3CCOCC3)n2)cc1 | -0.353% (inactive) | 
6 | CC(=O)N/N=C/c1cc2c(cc1[N+](=O)[O-])OCO2 | -33.2% (inactive) | 
7 | Cc1ccc(C(=O)Nc2ccc3c(c2)OCCO3)cc1S(=O)(=O)N1CCOCC1 | 8.12% (inactive) | 
8 | CCc1ccc(CN(C)C(C)C(=O)Nc2ccc(S(=O)(=O)N3CCCC3)cc2)cc1 (stereo not given) | 19.4% (inactive) | 
9 | Cc1cc(-c2cccs2)nc(-n2cccc2)n1 | -0.327% (inactive) | 
10 | Cc1c(C(C)CCCO)oc(=O)c2c1Oc1c(C)c(C(C)C[C@@H](C)O)oc(=O)c1C2 (stereo not given in full) | -16.4% (inactive) | 
11 | COc1ccc(C2NCCCC2c2ccccc2)cc1 (stereo not given) | 0.784% (inactive) | 
12 | C=CC[C@@H](CC(=O)N[C@@H](CO)Cc1ccccc1)C(=O)N[C@H](COC(=O)[C@H](CC=C)CC(=O)OC(C)(C)C)Cc1ccccc1 | -10.2% (inactive) | 
13 | O=C1c2ccccc2C(=O)C1C(=O)C1CC1 | 12% (inactive) | 
14 | CSc1nc2ccccc2c(=O)n1Cc1ccc(F)cc1 | -0.253% (inactive) | 
15 | CC1CCCC(NC(=O)c2cc(S(=O)(=O)N3CCCCC3)ccc2Cl)C1C (stereo not given) | -4.65% (inactive) | 
16 | CCN(C(=O)COC(=O)c1ccccc1O)c1cccc2ccccc12 | -2.15% (inactive) | 
17 | CCOc1cc(N2CCOCC2)c(OCC)cc1NC(=O)COc1cccc2cccnc12 |  | 15.8 µM (active)
18 | O=[N+]([O-])c1ccc(COc2ccccc2CN2CCOCC2)cc1 | 18.5% (inactive) | 
19 | O=C(Nc1ccnc(-c2ccncc2)n1)c1cccs1 |  | 0.259 µM (active)
20 | O=C(NN=Cc1ccc(N2CCOCC2)cc1)c1cc2ccccc2cc1O | 13.2% (inactive) | 
21 | Nc1nonc1-n1nnc(C(=O)N/N=C/c2ccccc2O)c1CN1CCCC1 | 12.2% (inactive) | 
22 | C(=N/Nc1cc(N2CCOCC2)nc(N2CCOCC2)n1)/c1ccccc1 |  | 23.1 µM (active)
23 | O=C(NC1CCCCC1)c1ccc2c(=O)n(CC3CCCO3)c(=O)[nH]c2c1 (stereo not given) | -3.05% (inactive) | 
24 | O=C(O)CCCC(=O)Nc1ccccc1-n1ccnc1 | -7.39% (inactive) | 
25 | Cc1ccc(NC(=O)C(C)OC(=O)C2CC3CCCC(C2)C3=O)cc1S(=O)(=O)N1CCOCC1 (stereo not given) | 4.48% (inactive) | 
26 | O=C(NOCc1ccccc1)c1cccc([N+](=O)[O-])c1 | 1.13% (inactive) | 
27 | Cn1ccc(NC(=O)Nc2ccc(Cl)cc2)n1 | -29.8% (inactive) | 

Row | Compound | activity, positive = re-replication | Potency
28 | COc1ccc(CC(=O)Nc2nc(-c3ccc(F)c(F)c3)cs2)cc1OC | 3.89% (inactive) | 
29 | O=C(O)CCC(=O)N(Cc1ccccc1)Cc1ccccc1 |  | 0.731 µM (active)
30 | CCN(C[C@H]1N[C@@](CC)(C(=O)OC)[C@H]2C(=O)N(Cc3ccccc3)C(=O)[C@@H]12)S(=O)(=O)c1ccccc1 | 0.775% (inactive) | 
31 | CC(C)Oc1ccc(CCC(=O)NNC(=S)NCc2ccccc2)cc1 | 0.118% (inactive) | 
32 | O=C(COC(=O)c1ccccn1)NNC(=O)c1ccc(Br)cc1 | 16.2% (inactive) | 
33 | CC(=O)c1ccc(S(=O)(=O)NCCC(=O)N2CCN(c3ccccn3)CC2)cc1 | -6.67% (inactive) | 
34 | Cc1ccc(N2C(=O)S/C(=C/c3cn(C)c4ccccc34)C2=O)cc1 | 11.6% (inactive) | 
35 | CCc1ccccc1OCC(=O)Nc1ccc(C)c(S(=O)(=O)N2CCCCCC2)c1 | 3.74% (inactive) | 
36 | CCn1nc(C(=O)Nc2ccc(N3CCOCC3)cc2)c2ccccc2c1=O | 3.71% (inactive) | 
37 | Cc1cc(NC(=O)c2cc3ccccc3o2)no1 | 1.92% (inactive) | 
38 | Cc1ccc(NC(=O)CCC(=O)N2CCC(c3ccccc3)=N2)cc1S(=O)(=O)N1CCCCC1 |  | 18.4 µM (active)
39 | CN(Cc1cccs1)C(=O)CN1C(=O)c2ccccc2S1(=O)=O | 2.91% (inactive) | 
40 | CC(CC(=O)Nc1ccccc1)n1ccnc1 (stereo not given) |  | 0.92 µM (active)
41 | CCCCN(C(=O)C(CCSC)N1C(=O)c2ccccc2C1=O)c1c(N)n(CCC)c(=O)[nH]c1=O (stereo not given) | 5.35% (inactive) | 
42 | COc1ccccc1CSc1ncc(-c2ccc([N+](=O)[O-])cc2)[nH]1 |  | 11.6 µM (active)
43 | COc1ccccc1/C=N/Nc1nc(C)c(C(C)=O)s1 | 5.97% (inactive) | 
44 | CCOc1cc(C(=O)N(Cc2ccccc2)c2ccc(C)cc2)ccc1OCC(=O)N1CCOCC1 | 2.29% (inactive) | 
45 | CCOC(=O)C1=C(CN2CCc3ccccc32)NC(=O)NC1c1cccc([N+](=O)[O-])c1 (stereo not given) | -3.56% (inactive) | 
46 | Cc1cccc(NC(=O)CN2C(=O)c3ccccc3C2=O)c1C | 14.4% (inactive) | 
47 | C/C(=N\NC(=O)Cc1ccc(Cl)cc1)c1ccccn1 | -8.75% (inactive) | 
48 | Cc1onc(-c2ccccc2Cl)c1C(=O)OCC(=O)c1ccccc1 |  | 16.4 µM (active)
49 | O=C(COC(=O)c1ccccn1)Nc1cccc2ccccc12 | -0.533% (inactive) | 
50 | O=C(O)c1ccccc1/C=N/Nc1ccc(S(=O)(=O)Nc2ccc(Cl)cc2)cc1[N+](=O)[O-] | 27.4% (inactive) | 
51 | O=C(NCc1cccnc1)c1cccnc1Sc1ccc(Cl)cc1 | 1.68% (inactive) | 
52 | CCc1c(C)sc(NC(=O)/C=C/c2ccc3c(c2)OCO3)c1C(=O)OC |  | 5.8 µM (active)
53 | COc1ccccc1C(CNC(=O)c1ccc(C)c(S(=O)(=O)N2CCCCC2)c1)N(C)C (stereo not given) | -2.66% (inactive) | 
54 | Cc1nnc(NC(=O)/C=C/c2ccco2)s1 | 4.48% (inactive) | 

Row | Compound | activity, positive = re-replication | Potency
55 | CCN1CCN(C(=O)c2ccccc2N(C)S(=O)(=O)c2ccc(C)cc2)CC1 | -2% (inactive) | 
56 | COc1cc(NS(=O)(=O)c2ccc(N=Cc3c(C)[nH]n(-c4ccccc4)c3=O)cc2)nc(OC)n1 | 4.18% (inactive) | 
57 | c1cncc(-c2nnc3n2C2(CCCCC2)Cc2ccccc2-3)c1 | 1.24% (inactive) | 
58 | CCC(C(=O)NC1CCCCC1)N(C(=O)c1snc(C(N)=O)c1N)c1ccc(OC)cc1OC (stereo not given) | -0.467% (inactive) | 
59 | Cc1ccc(S(=O)(=O)N(C)C)cc1NC(=O)c1ccc(-n2cncn2)c([N+](=O)[O-])c1 | 1.7% (inactive) | 
60 | CCOC(=O)C1(Cc2cccc(OC)c2)CCN(C(C)COC)CC1 (stereo not given) | 11.2% (inactive) | 
61 | CCOC(=O)CC(=O)CSc1nc(-c2ccccc2)cc(-c2ccc(Cl)cc2)c1C#N |  | 11.6 µM (active)
62 | O=C(O)CSCC(=O)Nc1cccc(C(F)(F)F)c1 | 0.525% (inactive) | 
63 | Cc1noc(C)c1NC(=O)Nc1ccc2c(c1)C(=O)N([C@H](C)CO)C[C@H](C)[C@@H](CN(C)C(=O)Nc1ccc(C(F)(F)F)cc1)O2 | 0.503% (inactive) | 
64 | O=C(Nc1nnc(SCc2ccc(Cl)cc2Cl)s1)C1COc2ccccc2O1 (stereo not given) |  | 18.4 µM (active)
65 | COc1cc(OC)c(C(=O)NNC(=O)c2ccccc2-n2cccc2)cc1OC | 4.63% (inactive) | 
66 | Cc1ccc(NC(=O)c2cc3ccccc3o2)cc1 | 0.598% (inactive) | 
67 | CCN(CC)S(=O)(=O)c1ccc(NC(=O)c2cccnc2Cl)c(NC(=O)c2cccnc2Cl)c1 |  | 18.4 µM (active)
68 | FC(F)(F)c1cc(-c2ccco2)nc(NCc2ccc(Cl)cc2)n1 |  | 16.4 µM (active)
69 | Cc1cccn2c(=O)c3cc(C#N)c(=O)n(CCCN4CCOCC4)c3nc12 |  | 18.4 µM (active)
70 | O=C(N/N=C\c1cccnc1)c1cc(-c2ccccc2)nc2c(Cl)cccc12 |  | 7.31 µM (active)
71 | CC1(c2ccccc2)NC(=O)N(CC(=O)N2CC(=O)Nc3ccccc32)C1=O (stereo not given) | 0.732% (inactive) | 
72 | c1ccc(-c2nnc(N3CCOCC3)c3ccccc23)cc1 | 21.2% (inactive) | 
73 | CN(C)/N=C/c1cn(-c2ccccc2)nc1-c1cccnc1 | 0.925% (inactive) | 
74 | CCOC(=O)c1ccc(NC(=O)C2CC(=O)N(c3ccc4c(c3)OCCO4)C2)cc1 (stereo not given) | -0.605% (inactive) | 
75 | CCN(CC)c1ccc(/C=N/Nc2nc(C)cc(=O)[nH]2)cc1 | 8.42% (inactive) | 
76 | COc1ccc(Cl)cc1C=CC=NNC(=O)c1ccncc1 | 0.633% (inactive) | 
77 | COc1ccc(NS(=O)(=O)c2cc(NC(=O)COc3ccccc3F)ccc2OC)cc1 | 5.57% (inactive) | 
78 | CCCCCOc1ccc(/C=C/C(=O)NCCc2nc3ccccc3[nH]2)cc1OC |  | 20.6 µM (active)
79 | O=C(CN1C(=O)NC2(CCOc3ccccc32)C1=O)NCc1ccc(F)cc1 (stereo not given) | 0.67% (inactive) | 
80 | Cc1ccc(S(=O)(=O)c2c(COC(=O)c3cccc(Cl)c3)c(-c3ccccc3)nn2C)cc1 | 10.6% (inactive) | 
81 | CC(C)(C)Cc1nnc(NC(=O)c2cc(-c3ccccc3)nc3ccccc23)s1 | 19.2% (inactive) | 

Row | Compound | activity, positive = re-replication | Potency
82 | COc1ccc(C2C(C#N)=C(N)Oc3cc(N)ccc32)cc1OC (stereo not given) |  | 18.4 µM (active)
83 | COc1ccccc1-c1nn(Cc2ccccc2)cc1C(=O)N1CCN(c2ncccn2)CC1 | 13.2% (inactive) | 
84 | O=C(Nc1c(Br)cc2c(c1Br)Cc1ccccc1-2)C(F)(F)F | 14.3% (inactive) | 
85 | CN(c1cccc(NC(=O)Nc2ccc(Cl)cc2)c1)S(C)(=O)=O |  | 13 µM (active)
86 | CCOC(=O)c1c(C)[nH]c(C)c1S(=O)(=O)N(C)CC(=O)Nc1ccccc1C | -2.08% (inactive) | 
87 | O=C(O[C@H]1[C@H](Cc2ccccc2)NS(=O)(=O)[C@H]2C[C@@H]3C=C[C@]12O3)c1ccc([N+](=O)[O-])cc1 | 0.151% (inactive) | 
88 | COc1ccc2sc(-c3ccc(S(C)(=O)=O)cc3)c(-c3ccc(C(N)=O)cc3)c2c1 |  | 25.9 µM (active)
89 | CC(=O)c1sc(NC(=O)CCN2C(=O)C3CC=CCC3C2=O)nc1-c1ccccc1 (stereo not given) | -0.493% (inactive) | 
90 | COc1ccc(CCNC(=O)COC(=O)c2ncc(Cl)c(Cl)c2Cl)cc1OC | -0.637% (inactive) | 
91 | Cc1ccc(S(=O)(=O)N2[C@@H](c3ccccc3F)C(C(=O)O)=CC[C@H]2c2ccc(Cl)cc2)cc1 |  | 7.31 µM (active)
92 | CN(/N=C/c1ccccc1)C(=S)c1ccccc1 | 0.402% (inactive) | 
93 | Cc1cccc(C)c1NC(=O)C(Cl)C(=O)c1ccccc1 (stereo not given) |  | 18.4 µM (active)
94 | O=C(NCCc1ccc(F)cc1)c1ccc(S(=O)(=O)N2CCCCC2)cc1 | 11.5% (inactive) | 
95 | CC(=O)Nc1ccc(S(=O)(=O)Nc2ccc(N3CCCCC3)cc2)cc1 | -20.7% (inactive) | 
96 | O=C(NCCC1CCCCN1S(=O)(=O)c1ccc(F)cc1)C(=O)NC1CC1 (stereo not given) | 0.164% (inactive) | 
97 | COc1cc(O)c2c(=O)c3c(O)c(O)ccc3oc2c1OC | -33.2% (inactive) | 
98 | N#CC1(Nc2ccc(-c3ccc(Cl)cc3)cc2)CCCC1 | -2.31% (inactive) | 
99 | COCCN(C(=O)C(C)N1C(=O)c2ccccc2C1=O)c1c(N)n(CC(C)C)c(=O)[nH]c1=O (stereo not given) | -2.72% (inactive) | 
100 | O=C(CC1Nc2ccccc2NC1=O)Nc1ccccc1 (stereo not given) |  | 6.51 µM (active)
101 | O=C(COC(=O)c1ccc([N+](=O)[O-])o1)NC12CC3CC(CC(C3)C1)C2 | 2.77% (inactive) | 
102 | O=C(c1ccccc1)c1ccc(OCC(O)CN2CCCC2)cc1 (stereo not given) | 0.887% (inactive) | 
103 | CC(=O)c1sc(NC(=O)CCCOc2ccccc2C)nc1C | -8.51% (inactive) | 
104 | O=C(Cn1cc(/C=N/NC(=O)c2cccc(C(F)(F)F)c2)c2ccccc21)Nc1ccc(F)cc1 |  | 20.6 µM (active)
105 | COC(=O)c1sc2ncccc2c1OCc1ccc(Cl)cc1Cl | -182% [at 0.0737 µM] (inactive) | 
